# Laboratory results from ChEMBL document CHEMBL1157539, “Thousands of chemical starting points for antimalarial lead identification” (Nature, 2010).
# Key:
# Type in all cases: functional
# Plasmodium falciparum [1] = experiment: GSK_TCMDC: Inhibition of Plasmodium falciparum 3D7 in whole red blood cells, using parasite LDH activity as an index of growth. Test compounds present at 2uM
# Plasmodium falciparum [2] = experiment: GSK_TCMDC: Inhibition of Plasmodium falciparum Dd2 in whole red blood cells, using parasite LDH activity as an index of growth. Test compounds present at 2uM
# HepG2 = experiment: GSK_TCMDC: Percent inhibition of human HepG2 cell line. Test compounds present at 10uM.
Structure (SMILES),Inhibition (Plasmodium falciparum [1]) [%],Inhibition (Plasmodium falciparum [2]) [%],Inhibition (HepG2) [%]
CCn1ncc(Cl)c1CN(C)S(=O)(=O)c1ccc(Br)cc1,90,70,9
CCc1nc2c(N)nc(N)nc2nc1-c1ccc(OC)cc1,86,0,44
CC(=O)c1ccc(Nc2c(C(N)=O)cnc3cc(-c4c(C)noc4C)ccc23)cc1,99,44,0
Cc1cccc2nc(-c3ccc(-c4cccc(NC(=O)Nc5ccsc5)c4)cc3)[nH]c12,100,24,24
COc1ccc2c(=NN=Cc3cccnc3)cc(C)[nH]c2c1,85,12,0
O=C(/C=C/c1ccc(-c2ccccc2)cc1)NCCCCCN1CCC(c2c[nH]c3ccccc23)CC1,97,23,91
CN(C)c1ccc(-c2ccc(C(=O)NC3CCN(Cc4ccc5c(c4)OCCO5)CC3)s2)cc1.O=C(O)C(F)(F)F,100,73,36
O=C(O)/C=C/c1cccc(F)c1F,96,1,58
Cc1ccc(C(=O)Nc2cc(S(=O)(=O)N3CCCC3)ccc2OCC(F)(F)F)cc1,93,3,0
Cc1[nH]c(C)c(-c2ccc(OCc3ccc(OC(F)(F)F)cc3)nc2)c(=O)c1Cl,98,96,3
Cc1ccccc1N1CCN(c2ccc(C(=O)Nc3ccccc3)cn2)CC1.O=C(O)C(F)(F)F,95,69,44
N#Cc1cccc(C(=O)Nc2cccc(-c3ccc(C(=O)NCCCN4CCOCC4)cc3)c2)c1,96,21,21
O=C(NCCCCN1CCC2c3cccc(O)c3CCC21)c1ccc(-c2ccccc2)cc1 (stereo not drawn),81,50,23
Cc1ccc(C2=NNC3(S2)C(=O)Nc2ccc(C)cc23)cc1 (stereo not drawn),95,89,35
Cc1cc(NC(=O)c2coc3cc(F)c(N4CC(C)N(C)C(C)C4)cc23)ccc1-n1ccnc1.Cl (stereo not drawn),96,42,0
C#CC[C@@H](NC(N)=O)C(=O)O,97,0,1
CC(C)CNC(=O)c1ccnc(-c2ccc(CNC3Cc4ccccc4C3)cc2)c1.O=C(O)C(F)(F)F,99,29,25
Cc1ccc(O)c(-c2cc(C(=O)Nc3ccc(S(=O)(=O)N4CCCCCC4)cc3)[nH]n2)c1,100,80,25
CCNc1cc(C(=O)N[C@@H](Cc2ccccc2)[C@H](O)CNC2(CC(C)C)CC2)cc(N2CCCCS2(=O)=O)c1.Cl,87,29,0
O=C(NCCN1CCCCC1)c1ccc(Nc2nccc(Nc3ccc(Oc4ccccc4)cc3)n2)cc1,100,91,58
Cc1nc2ccc3ccc(CNc4ccc(C#N)cc4)cc3c2c(=O)[nH]1,84,56,55

Structure (SMILES),Inhibition (Plasmodium falciparum [1]) [%],Inhibition (Plasmodium falciparum [2]) [%],Inhibition (HepG2) [%]
O=C(Cn1c(CCc2cccc(F)c2F)cc(=O)c2cccnc21)N(CCCn1ccnc1)Cc1ccc(-c2ccc(C(F)(F)F)cc2)cc1,96,47,38
c1ccc2c(CNc3ccnc(NCc4cccc5ccccc45)n3)cccc2c1,99,71,51
O=C(O)C(F)(F)F.c1cc(CNCCc2ccncc2)cc(-c2cccc(-c3nc4ccccc4[nH]3)c2)c1,100,88,21
CCCCCCCN1CC[C@@H](CCCc2ccnc3ccc(OCCCCN/C(N)=N/O)cc23)[C@@H](CC)C1.O=C(O)C(=O)O,90,39,27
O=[N+]([O-])c1ccc(N/C(=N\c2ccccc2Br)NCCOc2ccccc2)c(O)c1,88,70,6
CN1CCN(c2ccnc3cc4c(cc23)N(Cc2ccccc2)CC4)CC1,94,27,0
C=CCCCNCC(NCCCNc1cc(=O)c2ccccc2[nH]1)c1cc(Br)cc(Br)c1 (stereo not drawn),94,19,0
CCc1c[nH]c2c(N3CCCC3=O)cc(C(=O)N[C@@H](Cc3ccccc3)[C@H](O)CNC3CCCCC3)cc12.O=CO,100,98,12
N#Cc1ccc(CN2CCCN(Cc3cccc(NC(=O)c4ccc(Cl)c(Cl)c4)c3)CC2)cc1.O=C(O)C(F)(F)F,95,10,19
O=C(Nc1nc2cc(S(=O)(=O)NCc3ccc(Cl)c(Cl)c3)ccc2n1CCCN1CCCC1)c1ccc(Cl)cc1.O=C(O)C(F)(F)F,89,16,57
Cc1cccc2nc(-c3ccc(-c4cccc(CNCCc5ccncc5)c4)s3)[nH]c12.O=C(O)C(F)(F)F,100,89,11
O=C(/C=C/c1ccc(Cl)c(Cl)c1)NCCCCCN1CCC(NC(=O)c2ccc(F)cc2F)CC1,96,11,17
Cc1cccc2nc(-c3cccc(-c4cccc(CNCCCN5CCCC5=O)c4)c3)[nH]c12.O=C(O)C(F)(F)F,100,76,9
CC1CN(c2cnn(Cc3ccc(NC(=O)Nc4ccc(F)cc4[N+](=O)[O-])cc3)c(=O)c2Cl)CC(C)N1.O=C(O)C(F)(F)F (stereo not drawn),89,10,4
O=C(O)C(F)(F)F.c1cc(CNCCN2CCNCC2)cc(-c2ccc(-c3nc4ccccc4[nH]3)cc2)c1,98,11,3
COc1ccc(NC(=O)[C@H](CC(C)C)Nc2ccnc(NCCc3ccc(F)cc3)n2)cc1.O=C(O)C(F)(F)F,86,22,0
CCn1ccc2c(N3CCCS3(=O)=O)cc(C(=O)N[C@@H](Cc3ccccc3)[C@H](O)CNC(C)(C)CCCC(C)C)cc21,97,98,8
CN1CCN(CC(=O)Nc2cccc(-c3cccc(-c4nc5ccccc5[nH]4)c3)c2)CC1,90,27,11
Nc1nc(N)c2c(ccc3c2ccn3Cc2ccccn2)n1,90,94,66
COc1cc2nccc(Nc3cc(C)cc(O)c3)c2cc1OC.Cl,97,0,0
Cc1cc(N[C@@H](CC(C)C)C(=O)NCCc2ccccc2)nc(Nc2ccccc2)n1.O=C(O)C(F)(F)F,100,38,1

Structure (SMILES),Inhibition (Plasmodium falciparum [1]) [%],Inhibition (Plasmodium falciparum [2]) [%],Inhibition (HepG2) [%]
Br.CC1(C)NC(N)=NC(=N)N1OCCCNC(=O)c1ccc(C(=O)NCCCON2C(=N)N=C(N)NC2(C)C)cc1,91,96,0
Nc1ccc(-c2ccc3ccnc(N)c3c2)cc1,100,68,38
N#Cc1ccc(-c2cnc3ccc(NCc4ccc(S(N)(=O)=O)cc4)nn23)cc1,98,100,7
COc1ccc(-c2ccc(NC(=O)c3cccc(Cl)c3)cc2)cc1CN(C)CCO.O=C(O)C(F)(F)F,89,52,39
CCCCNC(=O)c1cc(CNC2CCCCC2)ccc1-c1cccc(CNCc2ccc(-c3ccccc3)cc2)c1.O=C(O)C(F)(F)F,100,85,100
CC(Oc1ccc(NC(=O)c2cccs2)cc1)C(=O)c1ccc(Cl)cc1 (stereo not drawn),92,83,0
CC1(C)N=C(NC(=O)c2ccc([N+](=O)[O-])cc2)N=C(N)N1OCc1ccc2ccccc2c1,95,78,64
O=C(N[C@H]1CCN(Cc2ccc(OCCN3CCNCC3)c3ccccc23)C1)c1ccc(Cl)c(Cl)c1.O=C(O)C(F)(F)F,100,99,53
Cc1cnc(N2CCN(CCCN3CCCC3)CC2)nc1Oc1ccc(-n2ccnc2)cc1.O=C(O)C(F)(F)F,99,82,12
COc1cccc(-c2nn(C)c3sc(C(=O)NCCN(C)Cc4ccccc4)cc23)c1,92,26,21
O=C(Nc1cccc(CN2CCCN(Cc3ccc(O)cc3)CC2)c1)c1ccc(-c2ccccc2)cc1.O=C(O)C(F)(F)F,100,93,33
O=C(O)C(F)(F)F.c1cc(-c2ccc(CNCc3ccc(-c4csnn4)cc3)cc2)cc(-c2nc3ccccc3[nH]2)c1,100,96,60
O=C(Nc1ccon1)c1cc(-c2cccnc2)nc2ccc(Br)cc12,99,77,7
CCCn1c(Sc2ccc(C#N)c([N+](=O)[O-])c2)nnc1-c1ccc(OC)cc1,94,95,0
CCn1cc(-c2nc(-c3cc(OC)cc(OC)c3)no2)c(=O)c2ccccc21,89,77,0
Cl.Nc1c(I)cc(C(=O)Nc2ccc3nc4c(c(N)c3c2)CCCC4)cc1I,100,99,40
O=C(N[C@H]1CCN(Cc2ccc(OCCCN3CCCCC3)cc2)C1)c1ccc2ccccc2c1,97,32,8
CC(C)N1CCN(C(CN2CCN(CCCOc3ccccc3-c3ccccc3)CC2)c2ccc(F)cc2)CC1.Cl (stereo not drawn),100,96,98
CN(C)CCNCc1cccc(-c2ccc3c(Nc4cc(O)c(Cl)cc4F)ccnc3c2)c1,99,59,6
